Laboratory results reported in the supplement of paper PMC6555819.

Tests used:
Experiment in all cases: PBM binding z-score (relative to random genomic background probes); higher = stronger binding; sequences stand for … in GC…GCGATTGACAGCGTAGAATGAAGG
[1] = tested on: RARg:RXRa (NR concentration 270 nM, RXRa partner concentration 90 nM)
Outline: (§1)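 Custom Agilent 4×180K protein-binding microarrays carried double-stranded probes. Their 34-nt variable regions held direct-repeat seeds, single-nucleotide variants, half-site ablations and random human genomic background sequences. Arrays were incubated 1 h with ligand-free nuclear receptor dimers in PBS pH 7.4, 2% milk, 0.02% Triton X-100, 1 mM DTT, 0.2 mg/mL BSA and 0.4 mg/ml salmon testes DNA. Antibodies against each partner (one per run) detected binding, and scanned fluorescence was regression-normalized. Binding z-scores use random background probes as reference.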

[2] = tested on: RARg homodimer (NR concentration 270 nM)
Outline: as §1

[3] = tested on: RXRa DBDmut IVT, anti-RXR (DBD mutation: RXRa K156A/R161A, NR concentration 90 nM)
Outline: as §1

[4] = tested on: RXRa homodimer (NR concentration 180 nM)
Outline: as §1

[5] = tested on: THRa:RXRa (NR concentration 90 nM, RXRa partner concentration 90 nM)
Outline: as §1

[6] = tested on: THRa homodimer (NR concentration 90 nM)
Outline: as §1

[7] = tested on: VDR homodimer (NR concentration 270 nM)
Outline: as §1

Sequence | PBM binding z-score [1] | PBM binding z-score [2] | PBM binding z-score [3] | PBM binding z-score [4] | PBM binding z-score [5] | PBM binding z-score [6] | PBM binding z-score [7]
TATTCAGGGTCAAAGGCCAGAGTACGAATGTCGA | 6.24 | 5.27 | 3.3 | 7.75 | 3.83 | 1.25 | 3.62
CGTCAAAGATCAAGGTAACGTAACAGAAAGCAGC | 0.224 | 0.612 | -0.147 | 0.691 | 1.33 | 0.524 | -0.275
CCTACTGGGCCAAAGAGGTCATTGATGCCGATAA | 4.01 | 3.31 | 1.39 | 4.45 | 3.35 | 0.927 | 3.97
CCTTACGGGTTACTCCAGGTTATAGCATCGGAGT | 0.987 | 0.779 | -0.0626 | 1.26 | 4.49 | 0.236 | 0.487
TCTTGTAGATCAACAGGAGGTTAATAAAGATCGA | 0.776 | 0.301 | 0.161 | 1.03 | 0.904 | -0.0853 | -0.179
AACGAAAGGTCGAAGGTGAGTATACCCACCCGAA | 4.5 | 3.96 | 1.05 | 5.29 | 2.16 | -0.462 | 0.527
AGTCAAAGTTCAGGACGACGTAACGTAAAGCACG | 3.78 | 4.45 | 2.93 | 2.66 | 2.02 | 0.216 | 2.05
CGAACGAGGTCATTGACAGGACAGTGAATAGTAA | 7.11 | 6.33 | 4.84 | 7.11 | 4.06 | 2.45 | 5.66
CCTAGTGGGCCAAGGTCATTGATCAGTCAAAGCA | 3.74 | 3.3 | 1.05 | 3.2 | 3.45 | 2.05 | 2.91
CCTACTGGGCCATTCAGAGGTCAATGATCATATG | 4.55 | 3.43 | 0.406 | 3.05 | 2.97 | 1.32 | 1.44
CCTTACGGGTCACGAGGTTGTAGCACGACGAGCG | 5.67 | 5.42 | 2.05 | 6.5 | 3.19 | 0.351 | 1.99
GGAACGAGGGCAAAGTTCATAGCATCTGTCGACG | 5.71 | 3.92 | 3.54 | 6.27 | 3.03 | 0.017 | 4.43
AGTCAAAGTTTATCTAGGTAACGTAAGATATGCT | 1.12 | 1.41 | 1.93 | 0.551 | 1.6 | -0.0604 | 1.31
AATACAGGGTCATCGTACGCCAGAGTACGCACAG | 5.65 | 4.81 | 3.46 | 6.92 | 3.87 | 1.73 | 4.17
CAAACTAGGTCACCGAAAGGTCAAAGTCCGCATG | 8.9 | 8.27 | 2.98 | 7.88 | 4.72 | 2.96 | 4.24
TCTAGTTGGTCACGGAGGTCACAAACGACGGGTA | 4.49 | 5 | 0.949 | 4.62 | 3.39 | 2.07 | 2.78
AGTCAAAGTGCATCTAGGTAACGTAAGATATGCT | 1.07 | 1.23 | 1.55 | 0.663 | 1.31 | -0.154 | 0.36
CTATGTAGGTTAGGGGGGTCATTCAGTTTGAAAG | 5.7 | 4.91 | 3.23 | 5.83 | 4.21 | 3.25 | 6.97
ACTTACGGGTCTACGAGGTTATAGCACGCGTATA | 0.863 | 0.586 | 0.937 | 1.32 | 1.83 | 0.82 | 1.55
CCTGCGAGGTCATGGTCAGCTAATCTACAGTATG | 6.42 | 6.15 | 4.26 | 7.05 | 4.34 | 3.39 | 3.95
AATACAGGGTCATCGTAGGTCAGAGTACGCACAG | 6.41 | 5.81 | 3.75 | 6.77 |  | 2.38 | 4.46

Sequence | PBM binding z-score [1] | PBM binding z-score [2] | PBM binding z-score [3] | PBM binding z-score [4] | PBM binding z-score [5] | PBM binding z-score [6] | PBM binding z-score [7]
TACCCTAGGTCATTGGGCCAGTATAGTACGCATC | 4.13 | 4.3 | 1.87 | 3.19 | 3.08 | 1.37 | 1.77
AGTCAAAGTTCATCTAGGTCACGTAAGATATGCT | 6.63 | 7.35 | 4.81 | 5.75 | 4.62 | 2.83 | 7.84
ATATGTAGGATAGCTGGGGTCATTCAGACTAGGC | 3.3 | 2.31 | 1.61 | 4.92 | 4.2 | 3.17 | 5.01
CCTTACGGGTCACTCCAGGTCATAGCATCGGAGT | 5.28 | 5.41 | 1.08 | 5.06 |  | 3.03 | 2.49
ATCTCTAGGTTAAGATAGTTCAGTGAATGCAAAT | 1.73 | 1.87 | 0.534 | 1.14 | 1.81 | 0.578 | 0.933
ACTCGGAGGACAAAGGTCAGGGCTACGCCAGTGA | 6.45 | 5.95 | 0.934 | 6.71 | 3.63 | 1.02 | 1.33
CAAACTAGGTCACGAGAGGTCAAAGTCGAATGAC | 7.59 | 8.3 | 2.82 | 7.93 |  | 2.88 | 5.09
CGTCAAAGTCCAAGGTAACGTAACAGAAAGCAGC | 0.398 | 1.1 | 1.15 | -0.0038 | 1.31 | 0.878 | 0.231
CGTCCAAGGTCATTGGAGGTCAGTGAAGACAGAT | 7.03 | 7.55 | 4.46 | 6.96 | 5.19 | 3.37 | 5.22
AGAATGAGGTTAAACGTAGATCAGGGAAGAAAGT | 2.9 | 1.54 | 2.08 | 3.22 | 2.55 | 0.549 | 1.04
AATACAGGGTCATCTTAGGCCAGAGTACGCACAG | 5.61 | 5.2 | 3.85 | 6.42 |  | 2.11 | 3.76
TCGCCTAGGTCATGGGCCAGTATACCACGCGAAC | 4.24 | 4.78 | 1.21 | 3.7 | 3.15 | 1.58 | 0.535
ATATGTAGGTTAACTGGGGTCATTCAGACTAGGC | 4.95 | 3.7 | 2.76 | 5.82 |  | 3.07 | 5.41
ATATGTAGGTTACCTGGGGTCATTCAGACTAGGC | 4.46 | 3.44 | 1.99 | 5.78 |  | 3.39 | 5.34
GGAACGAGGGCATTCGAGTTCATAGCATGGCGAT | 2.51 | 2.58 | 3.99 | 2.5 |  | -0.00454 | 8.72
CGTCCAAAGTCAAAGGTCAGTGAAGAGATGACGG | 4.93 | 5 | 0.813 | 5.96 | 2.81 | 0.117 | 0.98
TAGCCTAGGTCATGCGGGACAGTATAGTGTCGGC | 3.95 | 4.49 | 0.879 | 3.05 | 3.04 | 0.939 | 1.16
ATCGAAAGGTCTAAGGTGAGTATACCCACCCGAA | 1.27 | 1.29 | -0.301 | 1.25 | 2.28 | 1.67 | 0.152
AGAATGAGGTTACCAAAGGTCAGGGAAACGCTTG | 6.29 | 5.66 | 1.72 | 7.02 |  | 2.11 | 1.92
CAAACCAGGTCAAGAGGTCAAAGTCCGCTTCCCG | 8.29 | 7.56 | 3.21 | 8.5 |  | 3.54 | 5.13
CGTCCAAGGTCATATGAGGTCAGTGAAGACAGAT | 6.88 | 7.55 | 4.62 | 7.07 |  | 4.58 | 6.28

Sequence | PBM binding z-score [1] | PBM binding z-score [2] | PBM binding z-score [3] | PBM binding z-score [4] | PBM binding z-score [5] | PBM binding z-score [6] | PBM binding z-score [7]
CGTCAAAGTTCAACTAAGGTTACGTAAAGCACGC | 6.64 | 7.26 | 4.73 | 6.03 |  | 2.2 | 4.89
GCTAGTTGGTCAGTAAAAGGTGACACACCGGTCG | 1.58 | 1.17 | -0.429 | 0.87 | 0.938 | -0.422 | -0.475
CCTACTGGGTCACGAAAGGTCATTGATTCAGTGA | 6.96 | 6.81 | 1.69 | 7.05 |  | 1.82 | 2.59
CGTCCAAGGTTAAGGTCAGTGAAAGAGACTCGAA | 4.2 | 4.7 | 1.71 | 3.45 | 3.83 | 3.83 | 1.79
TGTCAAAGTTCAAAGGTGACGTAAGTATCCACAC | 6.99 | 6.27 | 4.5 |  | 3.76 | -0.183 | 4.97
CTACCAAGGTCAACAAGGTCGTTGATTACTATTC | 6.87 | 6.92 | 4.65 | 6.84 |  | 3.68 | 7.86
CAAACCAGGTCACAGAGGTCAAAGTCCGTGCGTA | 7.52 | 7.53 | 4.06 | 8.5 |  | 3.92 | 8.47
CGTCCAAGGTCATAGGAGGTCAATGAAGACAGAT | 6.94 | 7.28 | 3.99 | 7.15 |  | 3.89 | 4.97
CCGAGTAGGTTACGAGGGGTCATTCAGTGCGAAT | 5.1 | 3.76 | 1.89 | 5.85 |  | 0.607 | 5.41
GCATATAGGTAATACAAGGTCAAAGTCCGATTGT | 3.39 | 2.81 | 1.43 | 3.97 |  | 3.05 | 2.68
CCGAATAGGTTACGAGGGGGCATTCAGTGCGAAT | 3.99 | 2.87 | 1.75 | 3.03 | 4.03 | 0.692 | 3.51
ATATGTAGGTTAGGGTCAGTCAGAAAGTAGGGAA | 3.08 | 3.14 | 1.04 | 3.37 | 3.32 | 2.69 | 1.79
GCTGCTAGGTCAACTGATGGTCATCTAAAGCTCG | 5.46 | 5.43 | 1.87 | 3.25 | 3.09 | 1.12 | 0.187
GCTGCTAGGTCAACTGATGGTCAACTAAAGCTCG | 5.53 | 5.66 | 1.57 | 2.94 | 2.91 | 1.01 | 0.0813
AGAATGAGGTTACCAAAGTTCAGGGAAACGCTTG | 4.44 | 3.52 | 1.62 | 4.3 | 4.02 | 0.878 | 2.32
CGAACGAGGTCATCCAGGACAGTGAATACATTGA | 6.67 | 6.52 | 4.86 | 7.28 |  | 3.83 | 6.44
TCTGCTAGGTCAACGATGGTCAGTTAATCTGCTA | 4.12 | 4.95 | 0.834 | 2.5 | 2.93 | 0.73 | -0.183
CCGACTGGGGCAAGGTCACCATAACGCACAGCCA | 4.32 | 4.45 | 0.549 | 4.37 | 3.66 | 2.7 | 2.02
GCTTAAGGGTCAAAGGTTATAGCATGAATAGAAT |  | 7.11 | 3.54 | 9.83 | 4.14 | -0.296 | 2.8
CTATGTAGGTTAAGGGAGTCATTCAGTTTGAAAG |  | 0.44 | 0.0971 | 0.802 | 0.572 | -0.282 | 0.283
